Experimental data as given in PubChem BioAssay (EPA / NIEHS).
The source made the active and inactive calls. The calls were made as follows: active = hit-call score of the fitted dose curve at least 0.9, where 1 is the maximum; inactive = score below 0.9.

Assays:
Settings in all cases: mRNA level, 48 h; actives raise or lower the signal
[1] = read-out: Cytochrome P450 (CYP1A1), CYP1A1 (gene 1543); test: LTEA_HepaRG_CYP1A1: Life Technologies and Expression Analysis (LTEA) Assay for Cytochrome P450 (CYP1A1) using HepaRG (AID 2283454)
In short: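 CYP1A1 transcript levels measured by Fluidigm qRT-PCR against three housekeeping genes, 48 h after chemical dosing of human HepaRG cells (highest concentration 100 uM, half-log steps, 0.5% DMSO vehicle). Gain or loss of signal fitted relative to DMSO.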

[2] = read-out: CFLAR gene, CFLAR (gene 8837); test: LTEA_HepaRG_CFLAR: Life Technologies and Expression Analysis (LTEA) Assay for CFLAR gene using HepaRG (AID 2283455)
In short: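 Gain- or loss-of-signal changes in CFLAR transcript were fitted bidirectionally relative to 0.5% DMSO. Cells (HepaRG, duplicate wells) were dosed for 48 h across eight half-log concentrations topping at 100 uM; quantitation by TaqMan qRT-PCR.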

[3] = read-out: growth arrest and DNA damage 45 (GADD45A), GADD45A (gene 1647); test: LTEA_HepaRG_GADD45A: Life Technologies and Expression Analysis (LTEA) Assay for growth arrest and DNA damage 45 (GADD45A) using HepaRG (AID 2283458)
In short: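 HepaRG, 48 h exposure, 8 conc. (top 100 uM, half-log steps), 0.5% DMSO vehicle, duplicates. Read-out: qRT-PCR mRNA level, housekeeping-normalized (ACTB/GAPDH/POLR2A). Curves fit bidirectionally vs DMSO baseline.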

[4] = read-out: Forkhead box O3 (FOXO3), FOXO3 (gene 2309); test: LTEA_HepaRG_FOXO3: Life Technologies and Expression Analysis (LTEA) Assay for Forkhead box O3 (FOXO3) using HepaRG (AID 2283459)
In short: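 Gene-expression endpoint: FOXO3 transcript level by qRT-PCR in HepaRG cultures treated 48 h with chemicals up to 100 uM (half-log, 0.5% DMSO vehicle).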

[5] = read-out: ABC Transporter (ABCB1), ABCB1 (gene 5243); test: LTEA_HepaRG_ABCB1: Life Technologies and Expression Analysis (LTEA) Assay for ABC Transporter (ABCB1) using HepaRG (AID 2283460)
In short: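 Human liver HepaRG line treated 48 h with up to 100 uM compound (eight half-log points, 0.5% DMSO); ABCB1 mRNA change fitted bidirectionally against DMSO controls.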

[6] = read-out: growth arrest and DNA damage 45 (GADD45B), GADD45B (gene 4616); test: LTEA_HepaRG_GADD45B: Life Technologies and Expression Analysis (LTEA) Assay for growth arrest and DNA damage 45 (GADD45B) using HepaRG (AID 2283461)
In short: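 Transcript level quantified by Fluidigm TaqMan qRT-PCR with three housekeeping genes for normalization, analyzed for up- or down-regulation against 0.5% DMSO. HepaRG cultures dosed 48 h at eight half-log concentrations up to 100 uM, duplicates.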

[7] = read-out: ABC Transporter (ABCC3), ABCC3 (gene 8714); test: LTEA_HepaRG_ABCC3: Life Technologies and Expression Analysis (LTEA) Assay for ABC Transporter (ABCC3) using HepaRG (AID 2283462)
In short: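 Transcript level by TaqMan qRT-PCR, normalised to three housekeeping genes, fitted in both directions relative to vehicle. Chemicals tested in duplicate at eight half-log concentrations up to 100 uM for 48 h on HepaRG cells (0.5% DMSO).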

[8] = read-out: ABC Transporter (ABCB11), ABCB11 (gene 8647); test: LTEA_HepaRG_ABCB11: Life Technologies and Expression Analysis (LTEA) Assay for ABC Transporter (ABCB11) using HepaRG (AID 2283463)
In short: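 Using HepaRG cultures held in 0.5% DMSO, chemicals were tested at half-log dilutions from 100 uM for 48 h. Induction or suppression of ABCB11 mRNA, normalized to ACTB, GAPDH and POLR2A, was fitted bidirectionally against vehicle.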

[9] = read-out: Forkhead box O1 (FOXO1), FOXO1 (gene 2308); test: LTEA_HepaRG_FOXO1: Life Technologies and Expression Analysis (LTEA) Assay for Forkhead box O1 (FOXO1) using HepaRG (AID 2283456)
In short: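 Using one lot of HepaRG hepatic cells kept in 0.5% DMSO, the team applied test chemicals in duplicate, half-log dilutions from 100 uM, for 48 h. Expression, normalised to ACTB/GAPDH/POLR2A, was compared with vehicle in either direction.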

Measured: AC50

Cc1c(-c2cccnc2)c2ccccc2n1CCCCC(=O)O
active: [1] 37.2 µM
not listed: [9]
inactive: all other assays above

CC(C)=CCCC(C)=CC=O
active: [1] 63.9 µM
not listed: [9]
inactive: all other assays above

CC(O)CN(CCN(CC(C)O)CC(C)O)CC(C)O (configuration not stated)
active: [1] 50 µM | [4] 12.4 µM
not listed: [9]
inactive: all other assays above

O=C(O)c1cc(N=Nc2ccc(S(=O)(=O)Nc3ccccn3)cc2)ccc1O
active: [1] 35.8 µM
not listed: [9]
inactive: all other assays above

Cn1c(=O)c2c(ncn2C)n(C)c1=O
active: [1] 50 µM
not listed: [9]
inactive: all other assays above

NC(=O)NO
not listed: [1]
inactive: all other assays above

C1N2CN3CN1CN(C2)C3
active: [1] 51 µM
not listed: [9]
inactive: all other assays above

CCC(C)(C)C(=O)O[C@H]1C[C@@H](C)C=C2C=C[C@H](C)[C@H](CC[C@@H]3C[C@@H](O)CC(=O)O3)[C@H]21
active: [5] 31.7 µM | [8] 50 µM
not listed: [1]
inactive: all other assays above

CC(=O)OC[C@H]1O[C@@](COC(C)=O)(O[C@H]2O[C@H](COC(C)=O)[C@@H](OC(C)=O)[C@H](OC(C)=O)[C@H]2OC(C)=O)[C@@H](OC(C)=O)[C@@H]1OC(C)=O
active: [1] 47.5 µM
not listed: [9]
inactive: all other assays above

CNCc1ccc(NC(=O)c2c[nH]c3c2C(=O)CCC3)cc1
active: [1] 73.8 µM
not listed: [9]
inactive: all other assays above

C=CC(=C)CCC=C(C)C
active: [1] 35 µM
not listed: [9]
inactive: all other assays above

O=C1CCCCCN1
not listed: [9]
inactive: all other assays above

O=c1[nH]c2ccc(S(=O)CCN3CCC(Cc4ccc(F)cc4)CC3)cc2o1 (configuration not stated)
active: [1] 59 µM
not listed: [9]
inactive: all other assays above

Clc1nc(Cl)c(Cl)c(Cl)c1Cl
active: [1] 74.4 µM
not listed: [9]
inactive: all other assays above

O=C(O)c1cccc(Oc2ccccc2)c1
active: [1] 37.9 µM
not listed: [9]
inactive: all other assays above

CC(C)=CCC/C(C)=C\CO
not listed: [1]
inactive: all other assays above

CC(C)=CCCC(C)CCO (configuration not stated)
active: [1] 62.2 µM
not listed: [9]
inactive: all other assays above

CCn1nc(Cc2ccccc2)cc1C1CCN(C[C@H]2C[C@H](N(C)[C@@H](C(=O)O)C(C)C)C[C@@H]2c2cccc(F)c2)CC1
active: [1] 83.9 µM | [7] 50 µM
not listed: [9]
inactive: all other assays above

CC(C)=CCC/C(C)=C/CO
not listed: [1]
inactive: all other assays above

CCN(C(=O)c1cc(C)cc(OC[C@H](C)Nc2ccncc2)c1)C(C)C
active: [1] 19.5 µM | [3] 232 nM | [7] 33.8 µM | [8] 25.1 µM
not listed: [9]
inactive: all other assays above

C=CCCCCCCCCC(=O)O
active: [1] 50 µM
not listed: [9]
inactive: all other assays above

Cc1[nH]cnc1C[C@H]1CCc2c(C)c3ccccc3n2C1=O
active: [1] 10.7 µM | [2] 79.9 µM | [3] 62000 nM | [5] 68.5 µM | [6] 25.2 µM | [7] 10.6 µM | [8] 22.7 µM
inactive: [4]

CC(=O)OCCC(C)C
active: [1] 73.2 µM
not listed: [9]
inactive: all other assays above

O=P(OC(CCl)CCl)(OC(CCl)CCl)OC(CCl)CCl
active: [1] 13.1 µM | [3] 210 nM | [5] 78.8 µM | [8] 66.6 µM
inactive: [2] | [4] | [6] | [7]
